# High-throughput results: PubChem, National Center for Advancing Translational Sciences (NCATS)
# A selection: hits, their analogues and other compounds. The true share with any hit is near 5.2%.
# HEK293 cAMP cs = qHTS Assay for Agonists of the Thyroid Stimulating Hormone Receptor: Activators of Intracellular cAMP Concentrations in Parental HEK 293; parental HEK293 CNG cAMP sensor, membrane potential fluorescence; Potency, µM (highest dose often 57.1 µM), without a hit: top-dose activation, hits mostly activators; 2.5% of 73,000 active; AID 938, 2007; note: % of control where 0% means no effect; nearly all actives have a fitted effect of over 55% in size
#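 Parental HEK 293 cells stably expressing a cAMP-gated CNG channel were loaded with membrane potential dye containing 100 uM RO 20-1724 for 60 min. Compound added for 30 min; depolarization read as fluorescence intensity at 590 nm.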
# TSHR ag = qHTS Assay for Agonists of the Thyroid Stimulating Hormone Receptor; Thyrotropin receptor (Homo sapiens), P16473; HEK293-CNG-TSHR cells (CNG channel as cAMP sensor), membrane potential dye, cAMP; Potency, µM (top dose mostly 57.1 µM), without a hit: at the highest dose activation, hits mostly activators; 0.48% of 73,000 active; active = well fitted activation curve with a large enough effect in the main read-out, with a control signal flat, not every such curve was filed as active; inconclusive = small, poorly fitted or top-dose-only effect, or a change in a side signal; inactive = no such curve, though single readings can be large or run the other way; % of control where 0% means no effect;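 note: the control signal comes from parental cells without the receptor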
#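 cAMP rise detected as CNG-channel membrane depolarization by fluorescent dye (emission 590 nm), 30 min after compound, following 60 min dye loading containing 100 uM RO 20-1724 at room temperature. Cells: TSHR/CNG HEK 293, with parental CNG HEK 293 as control.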
# FLuc inh = qHTS Assay for Inhibitors of Firefly Luciferase; Potency, µM (doses to about 57.1 µM), without a hit: at the top dose activity change, negative = inhibition, most hits filed as inhibitors; AID 411, 2009; purified firefly luciferase, luminescence, 8 min; 2.2% of 72,000 active; Luciferin 4-monooxygenase (Photinus pyralis), P08659; note: % is set by controls: 0 for no effect and ±100 for the full control effect; nearly all actives have a fitted effect of over 40% in size
# Target sequence (P08659 whole entry, looked up): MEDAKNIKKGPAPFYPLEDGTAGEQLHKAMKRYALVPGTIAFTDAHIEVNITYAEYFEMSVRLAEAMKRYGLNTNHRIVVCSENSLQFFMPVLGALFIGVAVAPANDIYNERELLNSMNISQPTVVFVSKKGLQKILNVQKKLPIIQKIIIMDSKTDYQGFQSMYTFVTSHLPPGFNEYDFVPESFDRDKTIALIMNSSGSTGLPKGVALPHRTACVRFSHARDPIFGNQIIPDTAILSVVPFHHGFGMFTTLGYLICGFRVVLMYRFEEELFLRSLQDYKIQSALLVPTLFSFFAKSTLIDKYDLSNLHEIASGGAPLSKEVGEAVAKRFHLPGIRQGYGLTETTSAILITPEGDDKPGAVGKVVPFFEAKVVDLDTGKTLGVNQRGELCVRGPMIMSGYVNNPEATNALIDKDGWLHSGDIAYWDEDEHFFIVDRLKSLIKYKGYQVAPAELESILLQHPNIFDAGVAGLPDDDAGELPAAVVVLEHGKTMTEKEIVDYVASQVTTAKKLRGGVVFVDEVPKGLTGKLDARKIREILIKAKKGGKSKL
#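 Compounds were tested as concentration series (qHTS) against purified P. pyralis luciferase with luciferin and 10 uM ATP in 50 mM imidazole pH 7.2, 50 mM KCl, 7 mM MgCl2, 0.01% Tween 20, 0.05% BSA. Luminescence was read after 8 min at ambient temperature.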
# Bst PK mod = Pyruvate Kinase; purified pyruvate kinase, luminescence ATP production; ribose 5-phosphate activator present at AC10; Potency, µM; 1.2% of 51,000 active; in the data active = potency below about 11 µM; inconclusive = mostly about 12 µM to 25 µM;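 the screen sought inhibitors and activators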;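 note: scaled between full activation by ribose 5 phosphate and full inhibition by luteolin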
# An asterisk follows results filed as active; i = inactive; ? = inconclusive; . = no result shown; ! = not confirmed by another sample; [ ] = dose if it differs, or a comment. Unless noted, calls come from the whole dose curve; as a rule, active = well fitted curve in the direction sought with a large enough effect; inconclusive = small, poorly fitted or top-dose-only effect, or another doubt; inactive = no such curve, though single readings can be large; an effect the other way counts as inactive or inconclusive. Potency is the fitted concentration of half-maximal effect.
SMILES,HEK293 cAMP cs,TSHR ag,FLuc inh,Bst PK mod
CCCCNc1nc(C)nc2c1nc(-c1ccccc1)n2CCCN(C)C,27.7%,22.1%,.,.
Cc1ccccc1-c1cncnc1NCc1cccs1,15.8µM*,?,1.0%[2.29 µM],.
Cc1ccc(C(O)c2nc3ccccc3n2C(C)C)cc1 (stereo unspecified),?,?,1.1%,>57
CCn1c(-c2ccc(N(C)C)cc2)nc2ccccc21,16.2%,21.1%,1.0%,>57
CN1CCc2cc(Cl)c(O)cc2[C@H](c2ccccc2)C1,19.6%,.,0.7%,.
Cc1ccccc1C(=O)Nc1ccc(Br)cn1,15.0%[11.4 µM],17.2%[11.4 µM],12.6µM*,.
C=CCn1cnc2c(c1=O)c1nc3ccccc3nc1n2/N=C/c1cccc(OC)c1,-8.9%,-7.9%,0.9%,.
COc1ccccc1N1CCN(CCCNc2c(C)c(=O)n(C)c(=O)n2C)CC1,4.1%,10.2%,-0.6%,.
CC(=O)c1c(C)[nH]c(C(=O)NCc2ccccn2)c1C,-3.6%,-9.0%,-1.3%,>57
O=C(Nc1ccccc1)Nc1cccc2cccnc12,-2.5%,-5.2%,20µM*,.
CC(C)(C)C(=O)COC(=O)c1cccc(NC(=O)c2ccco2)c1,-6.5%,1.9%,-4.4%,>57
COc1ccccc1C1C=C(c2ccccc2)Nc2nnnn21 (stereo unspecified),3.98µM*,?,1.2%,.
CC(C)(CNC(=O)c1cccs1)CNC(=O)c1cccs1,31.6µM*,?,-0.3%,.
C=CCOc1nc(-c2ccncc2)nc2ccccc12,.,.,-0.3%[25.5 µM],8.29*
CCOc1cc(CN2CCN(c3cccc(C(F)(F)F)c3)CC2)ccc1O,27.6%,15.2%,1.5%,.
Cc1ccc(Cn2ncc3c(N4CCN(c5ccccc5C)CC4)ncnc32)cc1,23.3%,.,-1.7%,>57
Cc1cccc(OCCCCCn2ccnc2)c1C,31.6µM*,?,0.2%,.
O=C(c1cc(-c2ccccc2)nc2ccccc12)N1CCN(c2ccccn2)CC1,29.9%,.,20µM*,.
Clc1ccc(OCc2nc(-c3ccccn3)no2)c(Br)c1,14.2%,27.1%,2.51µM*,.
O=C(Nc1ccc(N2CCOCC2)cc1)c1cnsn1,4.1%,-0.6%,3.98µM*,7.07*
CCOc1ccc(NC(=O)CNC(=O)c2ccc(OC)c(OC)c2)cc1,-3.1%,7.7%,1.0%,>57
CCC(=O)Nc1cccc(NC(=O)c2ccc3c(c2)OCO3)c1,-1.2%,-5.0%,?,.
CCOc1ccc(S(=O)(=O)Nc2cccc(Cl)c2)cc1,3.1%,-2.5%,0.3%,>57
CC(C)(C)n1ncc2c(=O)n(CC(=O)NCc3ccc(F)cc3)cnc21,12.3%,.,20µM*,.
CC(=O)Oc1ccc2occ(C(=O)c3cccs3)c2c1,25.1µM*,?,?,.
SMILES,HEK293 cAMP cs,TSHR ag,FLuc inh,Bst PK mod
Cc1ccc(-n2nnc3c(=O)n(Cc4cc(C)ccc4C)cnc32)cc1,20µM*,?,-0.9%,>57
CC(C)(C)n1ncc2c(=O)n(CC(=O)OCc3ccccc3)cnc21,18.8%,20.3%,0.398µM*,0.54*
CCN(CC)c1ccc2cc(-c3nc4ccccc4[nH]3)c(=O)oc2c1,-3.6%[11.4 µM],-8.7%[11.4 µM],0.0398µM*,.
NC[C@](O)(CS(=O)(=O)O)c1ccc(Cl)cc1,-1.7%,0.126µM*!,-0.1%,.
CC(=O)C(Sc1nn(C)c(=S)s1)C(=O)Nc1ccccc1 (stereo unspecified),20µM*,?,-6.0%,>57
Fc1ccc2nc3[nH]c4ccccc4c3nc2c1,5.7%,3.7%,6.31µM*,3.68*
N#Cc1cc2cc3c(cc2nc1N1CCCCC1)OCCO3,?,?,12.6µM*,>57
COc1ccc(CCNC(=O)c2cnn(-c3ccc(C)c(C)c3)c2NC(=O)c2ccco2)cc1OC,-4.4%,7.3%,1.1%,>57
O=C(Nc1ccc2nc(-c3ccco3)[nH]c2c1)c1ccco1,22.8%,7.7%,12.6µM*,10.3*
COC(=O)c1c(NC(=O)c2ccco2)sc(C(=O)Nc2ccc(F)cc2)c1C,25.1µM*,?,2.7%,>57
CC(C(=O)Nc1sccc1C(N)=O)N1C(=O)C2CC=CCC2C1=O (stereo unspecified),4.8%,1.4%,1.3%,>57
COc1ccc(-c2cc(C(F)F)n3ncc(C(=O)N4CCN5CCCC5C4)c3n2)cc1 (stereo unspecified),15.8µM*,?,4.2%,>57
Cc1cccc2[nH]c3c(=O)n(CCN4CCNCC4)cnc3c12,1.0%,-3.8%,3.4%,.
O=C(NCc1ccco1)c1ccccc1Nc1ccc(F)cc1,-2.5%,13.4%,-3.4%,>57
CC(=O)C(Sc1nc(N2CCOCC2)nc(N2CCOCC2)n1)C(=O)Nc1ccccc1 (stereo unspecified),10.6%,2.0%,0.2%,>57
O=C(O)CCCC(=O)OCCCCc1cccs1,5.0%,1.7%,-0.4%,.
CCS(=O)(=O)Nc1ccc(C(=O)OC)cc1,16.0%,12.2%,0.2%,>57
Cc1nn2c(-c3ccccc3)nnc2c2ccccc12,?,?,-2.4%,i
Nc1nc(-c2nc3ccccc3[nH]2)cs1,3.6%,-1.6%,12.6µM*,?
Cc1oc(-c2ccccc2)cc1C(=O)Nc1cccc(C(=O)O)c1,-2.1%,2.6%,-2.8%,>57
COc1ccc(C(=O)CC(=O)O)c2c1C=CC(C)(C)O2,-2.6%[11.4 µM],-4.5%[11.4 µM],-2.0%,.
COc1cccc(-n2nnc3c(=O)n(Cc4ccccc4Cl)cnc32)c1,?,?,-2.2%,6.85*
Cn1cccc1-c1nc2ccc(NC(=O)c3ccccc3)cc2[nH]1,3.7%,2.0%,-17.4%,.
CCOc1ccc2nc3sc(C(=O)N4CCN(C)CC4)c(N)c3cc2c1,-6.6%,-9.0%,-9.7%,.
O=C(c1cc(-c2ccc(F)cc2)on1)N1CCCC1,9.8%,-1.3%,12.6µM*,.
SMILES,HEK293 cAMP cs,TSHR ag,FLuc inh,Bst PK mod
COC(=O)c1ccccc1NC(=O)C1CC(=O)N(c2ccc(F)cc2)C1 (stereo unspecified),25.1µM*,?,1.3%,>57
CCCc1cc(=O)n2[nH]c(-c3ccccc3)cc2n1,2.9%,8.6%,-15.4%,.
O=S(=O)(c1ccc(Br)s1)N1CCc2ccccc2C1,?,?,1.1%,>57
COCCOC(=O)C1=C(C)NC(=O)NC1C1CC=CCC1 (stereo unspecified),4.1%[11.4 µM],-1.6%[11.4 µM],0.8%,.
COc1ccc(Oc2ncc3nc(CCc4ccccc4)c(=O)n(C[C@H]4CCCO4)c3n2)cc1,10µM*,?,1.3%[11.4 µM],.
COc1ccccc1N=c1oc2cc(O)ccc2cc1C(N)=O,4.7%,.,7.94µM*,.
Nc1ncnc2c1nc(Br)n2[C@H]1O[C@H]2COP(=O)(O)O[C@H]2[C@@H]1O,1.2%,8.1%,0.0%,.
Clc1ccccc1-c1cncnc1NCc1cccs1,?,?,-1.6%[2.29 µM],.
CC1Cn2c(nnc2-c2ccc(F)cc2)S1 (stereo unspecified),3.98µM*,?,2.2%,.
COc1cccc(CNc2ccc(Br)cn2)c1O,.,.,5.01µM*,i
COc1ccc(OC)c2sc(N3CCN(c4ccccc4)CC3)nc12,-10.6%,-13.9%,25.1µM*,?
Cc1ccc(C(=O)Nc2ccc3c(c2)ncn3C)cc1,5.0%,-0.2%,25.1µM*,.
